Source: PubChem (National Center for Advancing Translational Sciences (NCATS))
TDP1 block: inhibitors of human tyrosyl-DNA phosphodiesterase TDP1; Q9NUW8; recombinant TDP1, AlphaScreen DNA substrate cleavage; Potency, µM (highest dose often 130 µM), for the others: top-dose activity change, negative = inhibition, hits mostly inhibitors; 0.28% of 350,000 active; note: % is set by controls: 0 for no effect and ±100 for the full control effect; nearly all actives have a fitted effect of over 40% in size
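Here, a 5' biotin and 3' phosphotyrosine-FITC DNA oligonucleotide reports Tdp1 activity: intact substrate bridges AlphaScreen beads, while cleavage leaves a 3' phosphate and drops signal. All incubations at room temperature.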
POLB inh: blocks human DNA polymerase beta activity; Potency, µM (highest dose often 114 µM), for the others: at the highest dose activity change, negative = inhibition, hits mostly inhibitors; AID 485314; P06746; 1.3% of 340,000 active; Pol beta primer extension/strand displacement, fluorescence kinetic; note: % is set by controls: 0 for no effect and ±100 for the full control effect
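Enzyme-only controls used 10 nM Pol beta; buffer lacking enzyme served as negative control. Compound preincubated 15 min, then 50 nM substrate added; 0 and 10 min reads at room temperature.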
Pol kappa inh: DNA polymerase kappa (human) inhibition; Q9UBT6; purified Pol kappa, fluorescent DNA synthesis assay, 10 min; Potency, µM (doses to about 107 µM), inactives show top-dose activity, negative = inhibition, actives largely listed as inhibitors; 0.53% of 400,000 active; AID 588579; note: % is set by controls: 0 for no effect and ±100 for the full control effect
Target sequence (Q9UBT6 whole entry, looked up): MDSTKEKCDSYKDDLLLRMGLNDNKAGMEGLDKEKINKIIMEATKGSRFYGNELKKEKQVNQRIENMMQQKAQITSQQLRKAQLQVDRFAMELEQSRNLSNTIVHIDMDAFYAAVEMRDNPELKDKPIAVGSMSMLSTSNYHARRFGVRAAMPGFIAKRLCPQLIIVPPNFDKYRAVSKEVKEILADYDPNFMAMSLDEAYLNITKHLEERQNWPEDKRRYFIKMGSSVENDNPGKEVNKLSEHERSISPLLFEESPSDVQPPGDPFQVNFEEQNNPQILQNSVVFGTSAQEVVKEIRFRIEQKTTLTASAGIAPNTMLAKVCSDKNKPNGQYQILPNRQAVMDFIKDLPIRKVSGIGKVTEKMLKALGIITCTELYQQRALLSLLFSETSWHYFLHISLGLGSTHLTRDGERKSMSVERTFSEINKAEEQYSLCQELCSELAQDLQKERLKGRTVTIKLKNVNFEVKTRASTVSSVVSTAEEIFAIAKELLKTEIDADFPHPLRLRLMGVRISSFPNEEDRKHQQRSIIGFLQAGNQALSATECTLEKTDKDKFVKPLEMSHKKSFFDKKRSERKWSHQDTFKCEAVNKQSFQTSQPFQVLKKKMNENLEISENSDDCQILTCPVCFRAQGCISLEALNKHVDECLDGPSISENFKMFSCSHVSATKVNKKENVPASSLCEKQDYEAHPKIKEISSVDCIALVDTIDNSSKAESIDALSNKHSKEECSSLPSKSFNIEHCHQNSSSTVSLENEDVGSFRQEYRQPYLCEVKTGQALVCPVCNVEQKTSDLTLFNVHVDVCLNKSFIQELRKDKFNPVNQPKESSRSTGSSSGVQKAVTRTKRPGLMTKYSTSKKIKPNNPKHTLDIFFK
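Enzyme at 10 nM met test compounds for 15 min at room temperature. Substrate addition (50 nM final) began the reaction, which was monitored by fluorescence at 0 and 10 min.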
POLI inh: DNA polymerase iota (human) inhibition. Pol iota fluorescent replication assay, 10 min. 1% of 390,000 active. Potency, µM (top dose mostly 115 µM), for the others: at the highest dose activity, negative = inhibition, hits mostly inhibitors. Q9UNA4
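Fluorescent replication assay read twice, at 0 min and 10 min after adding 50 nM (final) substrate. Enzyme (10 nM) and compounds were first incubated 15 min at room temperature; enzyme-free buffer wells were negative controls.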
POLH inh: DNA polymerase eta (human) inhibition | recombinant Pol eta, fluorescent DNA replication assay | 1.2% of 390,000 active | Q9Y253 | Potency, µM (series often up to 114 µM), without a hit: at the highest dose activity change, negative = inhibition, actives largely listed as inhibitors; note: % is set by controls: 0 for no effect and ±100 for the full control effect
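Fluorescent replication assay: 50 nM final substrate added after a 15 min room-temperature compound preincubation with 10 nM enzyme. Signal taken at 0 min and again at 10 min.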
* = called active by the depositor; ? = inconclusive; · = no result shown; [ ] = another dose, or the depositor's remark. The list is not random: actives were taken first. Their share in the collection is about 2.4%. Calls come from the whole dose curve; as a rule, active = well fitted curve in the direction sought with a large enough effect; inconclusive = small, poorly fitted or top-dose-only effect, or another doubt; inactive = no such curve, though single readings can be large; an effect the other way counts as inactive or inconclusive. Potency is the fitted concentration of half-maximal effect.

SMILES	TDP1 block	POLB inh	Pol kappa inh	POLI inh	POLH inh
COc1ccc(/C=C2\SC(=O)N(CCc3nnc(N)s3)C2=O)cc1	·	?	?	20µM*	44.7µM*
CCCN(C(=O)c1cc2c(=O)oc3ccccc3c2s1)c1ccccc1C	5.9%	-0.3%	6.4%	-7.1%	-15.9%
O=C(O)/C=C\c1cc2c(cc1[N+](=O)[O-])OCO2	-2.6%	6.7%	6.8%	31.1%	-18.3%
Cc1ccc(NC(=O)Nc2nnc(-c3ccncc3)s2)cc1C	-5.6%	1.2%	?	22.4µM*	89.1µM*
CC1(C)SC2C(NC(=O)C(C(=O)O)c3ccccc3)C(=O)N2C1C(=O)O (stereo not drawn)	7.9%[56.1 µM]	·	-4.7%[60.1 µM]	·	·
C(=C\c1ccnc2ccccc12)/c1ccc(N2CCNCC2)cc1	·	·	5.2%	20.2%	·
CCOc1ccc(/C=C2/SC(=O)NC2=S)cc1	10.3%	?	?	89.1µM*	-20.9%
COc1cc(C(c2c(C)[nH][nH]c2=O)c2c(C)[nH][nH]c2=O)ccc1OS(=O)(=O)c1ccccc1	11.6%	-10.9%	-20.1%	10µM*	-4.4%
CCCCCCCNC(=O)c1cc(-c2ccncc2)nc2ccccc12	·	7.0%	-10.6%	39.5%	-19.1%
COc1cc(C(c2c(C)[nH][nH]c2=O)c2c(C)[nH][nH]c2=O)cc(OC)c1OC	0.0%	19.8%	-5.9%	8.91µM*	-17.3%
CCN(CC)S(=O)(=O)c1cc(-c2nn(C)c(=O)c3ccccc23)ccc1C	·	44.7µM*	-9.3%	?	?
COc1cc(O)c2c(=O)c3c(OC)c(O)ccc3oc2c1	3.9%	-27.5%	-5.6%	7.7%	-21.5%
O=C(NNC(=O)c1ccc(NC(=O)c2ccccc2)cc1)Nc1ccccc1	·	11.2µM*	?	39.8µM*	?
COc1cc(OC)cc(C(=O)OCC(=O)Nc2nnc(-c3ccccc3)o2)c1	·	·	3.7%	3.3%	-21.3%
O=C(CCC1CC(=O)Nc2ccccc21)NCc1ccc(F)cc1 (stereo not drawn)	2.8%	-20.0%	-11.2%	10.0%[58.9 µM]	-15.6%
O=C(Cn1cc(CN(Cc2ccccc2)Cc2ccccc2)nn1)Nc1cc(C(F)(F)F)ccc1Cl	0.5%	·	·	·	·
COc1cccc(CN(C)CC(=O)NC(=O)NCc2ccco2)c1	?	15.8µM*	?	35.5µM*	17.8µM*
COc1ccc(C(=O)C=Cc2ccc(OCc3ccccc3)c(OC)c2)cc1OC	·	·	·	·	1.0%
CCOCCCn1c(SCc2nc3sc(C(=O)O)c(C)c3c(=O)[nH]2)nnc1-c1ccc(Cl)cc1	-5.0%	-11.3%	-4.7%	49.6%	-21.0%
CCOc1ccccc1C(=O)N/N=C/c1coc2ccc(C)cc2c1=O	35.5µM*	55.5%	-2.9%	?	?
COc1cc(N)c(N)cc1OC	·	·	-20.7%	22.4µM*	·
Cc1ccc(-n2c3nc(=O)[nH]c(=O)c-3cc3c(C)nn(-c4ccccc4)c32)cc1C	0.0%	17.6%	-12.0%	23.5%	-10.5%
CC1=NN(c2ccccc2)C(=O)C1C(=O)c1cc([N+](=O)[O-])cc([N+](=O)[O-])c1 (stereo not drawn)	7.5%	2.2%	-4.8%	15.8µM*	-4.4%
CS(=O)(=O)Nc1cccc(-c2cc(F)c(S(=O)(=O)N3CCN(S(=O)(=O)c4ccc5c(c4)OCCO5)CC3)cc2F)c1	-4.5%	·	·	·	·
CC(Oc1ccccc1F)C(=O)Nc1ccc(-c2nc3ccccc3s2)cc1 (stereo not drawn)	2.6%	13.4%	-3.3%	8.8%	-3.2%
SMILES	TDP1 block	POLB inh	Pol kappa inh	POLI inh	POLH inh
CCN(CC(=O)Nc1ccccc1C(F)(F)F)C(=O)c1cc2c(s1)CCCCC2	·	·	-14.3%	14.8%	-12.6%
O=C(N/N=C/c1ccccn1)c1cc(-c2ccc(Br)s2)[nH]n1	·	10µM*	-22.1%	-11.8%	-29.4%
CC1CCCCC1NC(=O)COC(=O)c1ccc([N+](=O)[O-])o1 (stereo not drawn)	-4.7%	·	-19.2%	31.6µM*	89.1µM*
Cc1cccc(N2CCN(C(=O)CN3C(=O)CSc4c3c(C)nn4-c3ccccc3)CC2)c1C	0.6%	10.7%	-3.2%	18.4%	-16.7%
O=C(N/N=C/c1ccncc1)c1cc(-c2ccc(Br)s2)[nH]n1	2.9%	22.4µM*	-21.4%	?	79.4µM*
Cc1cccn2c(=O)c3cc(C(=O)NCCc4ccccc4)c(=N)n(Cc4ccco4)c3nc12	-18.4%	-16.9%	-35.4%	7.94µM*	-10.5%
O=c1cc(CN2CCN(c3ccccc3)CC2)nc2scc(-c3ccccc3)n12	6.1%	39.8µM*	-42.5%	56.2µM*	-23.2%
CC(Sc1nnc2c(n1)[nH]c1ccccc12)C(=O)NC1CCCCC1 (stereo not drawn)	·	44.7µM*	-3.9%	13.9%	-1.0%
COc1cc(/C=C2\C(=O)N(c3ccccc3)N=C2C)ccc1Oc1ccc([N+](=O)[O-])cc1[N+](=O)[O-]	11.0%	-18.7%	-22.7%	2µM*	?
CCCCCCC[n+]1ccc(C)c2ccccc21	·	·	-5.3%	22.1%	·
Cc1ccc(S(=O)(=O)N2CCc3nc(COc4ccccc4)c4c(c3C2)CO[C@@H](C)C4)cc1	7.4%[12.3 µM]	·	·	·	·
CCOc1ccccc1NC(=O)Cn1nnc2sc(-c3ccccc3)cc2c1=O	0.0%	2.2%	-26.3%	-3.2%	·
COc1cc(/C=C2/SC(=S)N(Cc3ccccc3)C2=O)cc(Cl)c1O	·	39.8µM*	-16.6%	-19.4%	?
CCOC(=O)c1c(NC(=O)Cc2ccccc2)sc2c1CCN(C)C2	·	-0.1%	11.5%	-2.7%	-10.8%
COc1ccccc1OCC(=O)Nc1ccc(C(=O)Nc2ccccc2C(=O)O)cc1	·	·	·	·	-2.8%
O=C(Nc1ccc2[nH]c(=S)sc2c1)Nc1ccccc1F	11.4%	-0.7%	7.8%	?	79.4µM*
COc1ccccc1Nc1nc(NCCCN(C)C)nc(N)c1[N+](=O)[O-]	-1.2%	17.8µM*	-18.5%	-21.0%	-24.1%
CO[C@H]1C[C@@H]2CC[C@@H](C)[C@@](O)(O2)C(=O)C(=O)N2CCCC[C@H]2C(=O)O[C@H]([C@H](C)C[C@@H]2CC[C@@H](O)[C@H](OC)C2)CC(=O)[C@H](C)/C=C(\C)[C@@H](O)[C@@H](OC)C(=O)[C@H](C)C[C@H](C)/C=C/C=C/C=C/1C	·	·	-5.8%[19.4 µM]	30.2%	·
COC(=O)CNC(=O)C1Nc2ccccc2C2C=CCC12 (stereo not drawn)	·	·	-19.6%	?	?
Cc1cccc(NC(=O)COC(=O)c2ccc3c(=O)n4c(nc3c2)CCC4)c1	4.5%	1.4%	-2.8%	6.4%	-19.3%
O=C1[O][Bi][O]c2ccccc21	35.5µM*	·	-2.2%[60.1 µM]	·	·
O=C(O)c1ccccc1N/N=C/C1=C(N2CCOCC2)C(=C\c2ccccc2)/CC1	-1.4%	?	?	14.1µM*	44.7µM*
CC1=NN(c2ccc(C)cc2)C(=O)/C1=C\c1ccc(Br)s1	7.0%	-16.4%	-13.8%	3.55µM*	?
CNC(=O)C1CCC(Cn2c(=O)c3sccc3n(CC(=O)NCc3ccccc3)c2=O)CC1 (stereo not drawn)	4.5%	-11.3%	-20.1%	?	2.9%
CCOc1ccc(CCNC(=O)CCN2N=C(c3ccc(OC)cc3)CCC2=O)cc1OCC	-2.8%	1.4%	-16.3%[60.1 µM]	5.8%	-13.6%
